Data reported in PubChem BioAssay AID652126 (The Scripps Research Institute Molecular Screening Center, 2013).
Out of some 370,000 compounds screened, about 3,700 (1%) were called active. This is one part of a sample in which actives are shown more often than they occur. A number with no mark means an inactive call.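 The calls were made as follows: active = activation above the mean over all tested compounds plus 3 SD (cut at about 0.9% in these data); inactive = the rest.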

tested on: Nuclear hormone receptor DAF-12 (Strongyloides stercoralis); experiment: ssDAF-12 driven luciferase reporter activation – cell-based, luminescence, HEK293, GRIP1 co-expression, lit1-tk-luc, primary screen (AID 652126); details: HEK293 ssDAF-12/GRIP1 lit1-tk-luc reporter, at 6.8 µM, stronger effect = higher value, % of 3 µM dafachronic acid response;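 also: 0% = DMSO-only wells and 100% = 3 µM delta7-dafachronic acid wells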

Row | SMILES | activation
1 | O=S(=O)(c1ccc2c(c1)OCCCO2)N1CCN(S(=O)(=O)c2c(F)cccc2F)CC1 | -0.38%
2 | Cc1cc(NC(=O)c2ccco2)c(=O)n(Cc2c(F)cccc2Cl)c1 | -1.23%
3 | CC12CCC(C(=O)N3CCN(c4ncccn4)CC3)(c3nc4ccccc4nc31)C2(C)C (stereo not given) | -1.52%
4 | CC(CCN1CCC(C(O)(c2ccccc2)c2ccccc2)CC1)Oc1ccc(Cl)cc1 (stereo not given) | -0.71%
5 | O=C(Nc1ccc(F)cc1)c1cc2c(s1)CCCC2 | 0.25%
6 | C=C(C)C#CC(Cc1ccccc1)N(CC1CC1)/C(N)=N/C(=O)OCc1ccccc1 (stereo not given) | -1.98%
7 | CCC(C)(C)NC(=O)CN(C(=O)CCC(=O)Nc1cc(C)ccn1)c1ccc2c(c1)OCCO2 | -1.73%
8 | O=C1NC(Nc2nc3ccccc3s2)(C(F)(F)F)C(=O)N1C1CCCCC1 (stereo not given) | -1.03%
9 | Cc1ccc(C(=O)N(Cc2ccccn2)CC2CCCO2)cc1 (stereo not given) | -0.96%
10 | O=S1(=O)c2c(cccc2N2CCSCC2)Oc2ccccc2CN1Cc1cn(Cc2ccc(F)cc2)nn1 | -1.43%
11 | O=c1c2cc([N+](=O)[O-])ccc2nc2n1CCC2 | -0.82%
12 | CCn1c(NC(=O)c2nn(C)cc2Br)nc2ccccc21 | -0.8%
13 | CC(C)(C)c1ccc(CSc2nnc(-c3cccs3)o2)cc1 | -0.67%
14 | Cc1cc(C)n2ncc(C(=O)Nc3ccc4c(c3)OCCO4)c2n1 | -1.35%
15 | NCC(=O)c1cccc2ccc[n+]([O-])c12 | -0.72%
16 | COc1ccccc1NC(=O)c1cc(Cl)nnc1Cl | -0.66%
17 | O=C(NC1CCCC1)C1CSCCS(=O)(=O)N1Cc1ccccc1 (stereo not given) | -1.05%
18 | CCOC(=O)C1(Cc2ccccc2)CCN(Cc2cn(C(C)=O)c3ccccc23)CC1 | 0.62%
19 | CC(C)(C)N(CC#CCC(O)(c1ccccc1)C1CCCC1)CCO (stereo not given) | -0.45%
20 | Cc1ccc(N/C=C/C(=O)c2ccccc2)cc1C | 3% (active)
21 | FC(F)(F)c1cccc(NC(=S)OC2CCC23CCC(c2ccccc2)CC3)c1 (stereo not given) | -0.81%
22 | Cc1ccc(S(=O)(=O)N2CCN(CC(=O)N/N=C/c3ccc(Br)s3)CC2)cc1 | -1.5%
23 | CC(c1nnc(SCC(=O)Nc2sccc2C#N)n1-c1ccc(Cl)cc1)N(C)C (stereo not given) | -0.72%

Row | SMILES | activation
24 | O=C1Nc2ccccc2C1=NN=Cc1ccco1 | 0.04%
25 | CN(C)S(=O)(=O)c1cccc(C(=O)N/N=C\c2ccco2)c1 | -0.66%
26 | CCCCCNC(=O)C(c1ccc(OC)cc1)n1c(=O)c(-c2ccccc2)nc2ccccc21 (stereo not given) | -0.6%
27 | CC(C)CNS(=O)(=O)CC1NCCc2ccccc21 (stereo not given) | -0.28%
28 | O=C(Nc1ccc(Cl)cc1)C1c2cccc[n+]2CC(=O)N1Cc1ccc2c(c1)OCO2 (stereo not given) | 2.86% (active)
29 | COc1ccc(-n2c(SCC(=O)Nc3ccccc3-c3ccccc3)nnc2-c2cccnc2)cc1 | -1.34%
30 | N#C/C(=C/c1ccc(Cl)cc1)NC(=O)c1ccccc1 | -1.06%
31 | Cc1nn(-c2ccc([N+](=O)[O-])cc2)c(N)c1-c1ccccc1 | 0.95% (active)
32 | N/C(=N\OC(=O)Nc1ccccc1)c1ccno1 | 5.22% (active)
33 | Cc1ccc(-c2nnc(SCC(=O)Nc3ccc(Oc4ccccc4)cc3)n2Cc2ccco2)cc1 | -1.75%
34 | CN[C@H]1C[C@H]2c3cc(N4CCOCC4)ccc3CCN2C[C@H]1[C@H](C)O | -1.27%
35 | O=C(CCCCCN1C(=O)C2C3C=CC(C3)C2C1=O)Nc1ccccn1 (stereo not given) | -1.93%
36 | CS(=O)(=O)N(CC(=O)N/N=C/c1ccccn1)c1ccc(Oc2ccccc2)cc1 | -0.77%
37 | CCN(Cc1ccccc1)C(=O)CSc1nc(C)cc2c1C(=O)OC2 | -0.86%
38 | CCCCN1CCN(C(=O)c2ccc3c(c2)NC(=O)C(C)(C)O3)CC1 | -1.34%
39 | O=C(OCc1cn(-c2ccc(Cl)c(Cl)c2)nn1)c1ccccc1Cl | -1.04%
40 | CCCCCN1CCCCC(NC(=O)C(C)CCC)C1=O (stereo not given) | -1.23%
41 | CCC(CO)Nc1cccc2c1S(=O)(=O)N(Cc1cn(Cc3ccccc3C(F)(F)F)nn1)Cc1ccccc1O2 (stereo not given) | -1.78%
42 | COc1cccc(C(=O)OCc2cc(=O)oc3c(C)c(C)ccc23)c1OC | 1.06% (active)
43 | CC(=O)Nc1ccc(S(=O)(=O)NC(C)C(=O)OCC(=O)NC2CCCC2)cc1 (stereo not given) | -0.65%
44 | Cn1c(SCC(=O)c2ccccc2)ncc(C(=O)Nc2ccc(F)cc2)c1=O | -0.84%
45 | COC(=O)CC1CCc2cc(C)cc(C(CC(C)C)NC(=O)[C@H](CC(C)C)NC(=O)OCc3ccccc3)c2O1 (stereo not given in full) | -1.68%
46 | CC1CCN(C(=O)CCNC(=O)c2ccccc2)CC1 | -0.14%

Row | SMILES | activation
47 | Cc1ccc(NC(=O)Nc2cccc(C(F)(F)F)c2)nc1 | 4.62% (active)
48 | CCN(C(=O)[C@@H](C1CC1)[C@@H](O)c1ccc2ccccc2c1)c1ccccc1 | -1.3%
49 | Brc1ccc(C2CC(c3ccccc3)=Nc3ccccc3N2)cc1 (stereo not given) | 0.69%
50 | CCC1([N+](=O)[O-])COC(c2ccc(C(C)C)cc2)OC1 (stereo not given) | -0.23%
51 | O=C(NCc1ccc(Cl)cc1)C1CCCN(c2nc3ccccc3o2)C1 (stereo not given) | -1.04%
52 | C=CCN1C(=O)[C@@H](CC(=O)NCCCOCCCC)[C@]2(C(=O)OCC)CCCCC/C=C/12 | -0.98%
53 | CCCC1CCC2(CCCN2CCOC(=O)NCc2ccccc2)CC1 (stereo not given) | -2.14%
54 | O=C(CN1CCSCC1)N/N=C/c1ccc(Cl)cc1 | 1.53% (active)
55 | COc1ccc(Nc2ccc3ccccc3c2)cc1 | 2.46% (active)
56 | O=C(Nc1ccc2sc3ccccc3c(=O)c2c1)c1ccccc1Cl | 1.16% (active)
57 | COc1ccc(/C=N/Nc2ncnc3sc4c(c23)CCCC4)cc1O | -0.66%
58 | CCOc1ccc(Oc2c(Cl)cnn(-c3ccc(C)cc3)c2=O)cc1 | -1.17%
59 | Cc1cccc2c1N(CCOc1ccccc1)C(=O)C2=O | -1.52%
60 | COC(=O)c1ccccc1-n1cc(COC(=O)NCCc2ccccc2)nn1 | -1.12%
61 | CC(=O)C1(C(=O)Nc2nccs2)CC(c2ccccc2C(F)(F)F)=NO1 (stereo not given) | -1.38%
62 | CCOc1ccc(NC(=O)c2ccc(NC(=O)COC(=O)c3ccc(NC(=O)CC#N)cc3)cc2)cc1 | 0.93% (active)
63 | CC(C)N1CCCCC(NC(=O)C(C)(C)C)C1=O (stereo not given) | -1.27%
64 | CN(C)CCNC(=O)c1ccc(Cl)c2cc3ccccc3nc12 | 2.74% (active)
65 | O=C(Nc1ccccc1)N1CCN(Cc2nc3ccccc3c(=O)[nH]2)CC1 | -0.67%
66 | CC(NC(=O)c1ccccc1SCC(=O)N1CCCC1)c1ccccc1 (stereo not given) | -0.47%
67 | COc1ccc(CC(=O)NCc2nnc(SCC(=O)Nc3ncc(C)s3)n2C)cc1 | -1.52%
68 | COc1ccc(CN(CCN2CCOCC2)C(=O)c2ccc(C)cc2)cc1OC | -0.08%
69 | O=C(/C=C/Nc1ccc(S(=O)(=O)Nc2cnc3ccccc3n2)cc1)c1cccnc1 | -0.79%

Row | SMILES | activation
70 | Cc1ccc(NC(=O)C2(N3CCC3=O)CCCCC2)cc1 | -0.98%
71 | COc1ccc([C@H]2OC(=O)C[C@H]2C(=O)N2CCN(c3ccccc3F)CC2)cc1OC | -0.67%
72 | Cc1ccc(NC(=O)Nc2cccnc2)cc1 | 1.08% (active)
73 | CCc1ccc2[nH]c(=O)c(Cc3ccccc3)c(O)c2c1 | -1.02%
74 | CCOC(=O)C1CCN(C(=O)C(C)(C)NC(=O)Nc2ccc(F)c(F)c2)CC1 | -1.1%
75 | O=C(C1CCN(S(=O)(=O)c2cnc[nH]2)CC1)N1CCN(Cc2ccc3c(c2)OCO3)CC1 | 1.02% (active)
76 | CCOC(=O)c1cccc(NC(=O)CN(C)S(=O)(=O)c2ccc(-c3cocn3)s2)c1 | 0.72%
77 | COC(=O)c1cccc(Cn2ccc3ccc(-c4ccc5ccn(C(=O)c6ccccc6C)c5c4)cc32)c1 | 0.19%
78 | Nn1c(SCC(=O)Nc2nccs2)nnc1-c1ccco1 | 0.9% (active)
79 | CCOC(=O)[C@]12CCCCC/C=C\1N(Cc1ccc(OC)cc1)C(=O)[C@H]2CC(=O)NCc1ccc(C)o1 | -1.69%
80 | FC(F)(F)c1cccc(Cn2ccc3ccc(-c4ccc5ccn(Cc6ccccc6)c5c4)cc32)c1 | -1.17%
81 | CC(=O)c1cc(-c2ccc3ccccc3c2)c(=O)n2c1CCC2 | -1.47%
82 | Cc1ccc(NC(=O)CSc2nnc(COc3ccccc3C)o2)cc1 | -1.56%
83 | c1ccc2sc(NN=C3CCCC3)nc2c1 | 1.21% (active)
84 | COC(=O)C1CN(CCc2ccccc2)CCS(=O)(=O)N1Cc1cccc(Cl)c1 (stereo not given) | -0.43%
85 | COC(=O)[C@]12C[C@H](CC(=O)NCC34CC5CC(CC(C5)C3)C4)C(=O)N(Cc3ccc(Cl)cc3Cl)C1=C[C@H](COCc1ccccc1)O[C@@H]2C | -0.9%
86 | O=C(NCCC1=CCCCC1)C1CCN(S(=O)(=O)c2ccc(Cl)s2)CC1 | -0.79%
87 | OCCC1CN(Cc2cnc(-c3ccccc3)s2)CCN1CCc1ccccc1 (stereo not given) | -1.41%
88 | CCOC(=O)CSc1ncc(-c2cccc(Cl)c2)cn1 | -1.41%
89 | COC(=O)c1cccc(Cn2ccc3ccc(-c4ccc5ccn(C(=O)C6CCCCC6)c5c4)cc32)c1 | -1.1%
90 | CC(C)C(=O)Nc1ccc2c(c1)oc1ccccc12 | 1.28% (active)
